# This excerpt belongs to a sample that is enriched for hits.
# ROC1-CUL1 inh = inhibitors of human ROC1-CUL1 ubiquitin ligase activity; P62877+Q13616; in vitro K48 di-Ub FRET, acceptor:donor ratio, 45 min; inhibition, % at 10 µM; actives 0.6% (n = 140,000); in the data active = inhibition above about 25%
# The depositor's hits bear a star.
SMILES,ROC1-CUL1 inh
O=C1NC(=S)N(c2cccc(F)c2)C(=O)/C1=C/c1ccc(Br)o1,94*
Cc1ccccc1NC(=O)CN1CC(c2ccccc2)CC1=O (configuration not stated),8
Cc1ccc(OCCn2c(C)c(C=C3C(=O)NC(=S)NC3=O)c3ccccc32)c(C)c1,6
Cc1c(Cl)cccc1N1C(=O)/C(=C/c2cc(C)n(-c3ccc(C(=O)O)cc3)c2C)C(=O)NC1=S,35*
O=C(CN1CCOCC1)c1ccc(C2CCCC2)cc1,6
O=C(c1cc(F)ccc1F)C1CCCN(C2CCSCC2)C1 (configuration not stated),6
O=C1C(=O)c2c3ccccc3cc3cccc1c23,-1
CC(C)(C)CCCCOC(=O)C(O)(c1ccccc1)c1ccccc1,3
O=C1NC(=S)NC(=O)C12C(c1ccccc1)NC(=S)NC2c1ccccc1 (configuration not stated),35*
N#CC(C#N)=Cc1ccc([N+](=O)[O-])s1,27*
Cc1ncc2c(c1-c1noc(-c3cscn3)n1)CCNC2,-1
CCCC12CN3CN(CC(C)(C3)C1=O)C2,13
CCCc1nc(C)cc(N2CCN(C)CC2)n1,6
COc1cccc(-n2c(/C=C\c3ccccc3C)nc3ccccc3c2=O)c1,3
CC(C)Nc1nc2ccccc2c(=O)n1-c1ccc(Cl)cc1,10
NC(=O)OC1CCCC1,-4
CCC1c2c(c3ccccc3oc2=O)Oc2nc(C)n(CC(=O)c3ccc(Cl)cc3)c(=O)c21 (configuration not stated),-1
COc1ccc(CCNCC(O)C(O)C(O)C(O)CO)cc1OC (configuration not stated),0
Cc1c(C(F)(F)F)nc(-c2cccc(CN3CCN4CCC3CC4)c2)[nH]c1=O,6
Cc1ccsc1C(=O)C1CCCN(Cc2ccccn2)C1 (configuration not stated),-10
C(CCc1nn[nH]n1)Cc1nn[nH]n1,-1
CCCCOC(=O)c1cc(-c2ccc(C=C3C(=O)NC(=O)NC3=O)o2)ccc1Cl,98*
CC1C2Cc3ccc(O)cc3C1(C)CCN2CCC1OCCO1 (configuration not stated),5
CC1=C(C(=O)OC(C)C)C2(C(=O)Nc3ccc(C)cc32)C(C#N)C(=N)O1 (configuration not stated),3
Cc1cc(/C=C2\C(=O)NC(=S)N(c3cccc(Cl)c3Cl)C2=O)c(C)n1-c1cc(C(=O)O)cc(C(=O)O)c1,96*
SMILES,ROC1-CUL1 inh
CN(C(=O)Cc1ccn(C)c1)C1CCCN(C2Cc3ccccc3C2)C1 (configuration not stated),3
CC(C)Oc1cccc(C(=O)C2CCCN(Cc3cnc(N)nc3)C2)c1 (configuration not stated),2
CC1=CC(=C2C(=O)NC(=O)NC2=O)C=C(C)N1c1ccc(C(=O)O)cc1,-1
Cc1nn(-c2ccccc2)c(Cl)c1C=C1C(=O)N(C)C(=O)N(C)C1=O,7
C=CC1CN2CCC1CC2[C@@H](OC(=O)/C=C/c1ccccc1)c1ccnc2ccc(OC)cc12 (some centres not stated),3
COc1ccc(C=C2C(=O)NC(=S)NC2=O)c(OC)c1,-2
O=C(Cc1ccc([N+](=O)[O-])cc1)Nc1ccc2c(C(F)(F)F)cc(=O)oc2c1,-6
CN(C)C(=O)Oc1c(Br)cc(Br)c(OC(=O)N(C)C)c1Br,9
Cc1cc(C=C2C(=O)NC(=S)NC2=O)c(C)n1-c1cccc(C(F)(F)F)c1,26*
CCCC(C)C1(CC)C(=O)NC(=Nc2ccccc2C)NC1=O (configuration not stated),-2
C(CC(CCc1nn[nH]n1)c1nn[nH]n1)c1nn[nH]n1,-7
COC(=O)CCC(=O)c1ccc(Br)cc1,2
COc1ccc(N2C(=O)/C(=C/c3cc(C)n(-c4ccc(C(=O)O)cc4C)c3C)C(=O)NC2=S)c(OC)c1,37*
CC1(O)C=C[C@]2(C)C3CC[C@@]4(C)C(CC[C@@H]4O)C3CC[C@@]2(C)C1 (some centres not stated),2
N#CC1C(=N)Oc2c(c(=O)oc3ccccc23)C1c1cccc(F)c1F (configuration not stated),-1
Nc1ccccc1-n1c(=S)[nH]c2ccccc2c1=O,-4
O=C(Nc1ccc(Cl)cc1C(=O)c1ccccc1)c1cccc(F)c1,-7
CN1CCN(C(=O)COc2ccc(F)c(Cl)c2)CC1,-2
CC1CN=C(Nc2ccc(F)cc2F)S1 (configuration not stated),14
Cc1ccc(N2C(=O)/C(=C\c3ccc(-c4cccc(C(=O)O)c4)o3)C(=O)NC2=S)cc1,90*
N#CC1C(=N)Oc2c(c(=O)oc3ccccc23)C1c1cc2c(cc1Cl)OCO2 (configuration not stated),1
O=C1NC(=O)N(c2ccccc2)C(=O)/C1=C\c1ccccc1,-10
Cc1cc(/C=C2\C(=O)NC(=O)N(Cc3ccccc3)C2=O)c(C)n1-c1ccc(Cl)c(C(=O)O)c1,36*
CSc1ccc(C(=O)C2CCCN(Cc3ccon3)C2)cc1 (configuration not stated),5
COc1ccc(C=C2C(=O)NC(=S)NC2=O)cc1OC(=O)c1ccccc1,1
